Results on 6 molecules are retold here after the supplement of paper PMC6658780.

Counter-ions that a name gives are not always drawn. ± gives the standard deviation of the averaged measurements.

One assay deals with Klebsiella pneumoniae KPC-119. Nature of the assay: percent growth inhibition of drug alone vs DMSO control; higher = more growth inhibition. As to conditions: antibiotic (0.125x MIC): none (0.1% DMSO); 7 µM.
As for `CCn1cc(C(=O)O)c(=O)c2cc3c(cc21)OCO3` [Oxolinic acid], the “percent growth inhibition of drug alone” value amounted to 6.34 ± 3%.

For the molecule `C=CCN1CC[C@]23c4c5ccc(O)c4O[C@H]2C(=O)CC[C@@]3(O)[C@H]1C5` [Naloxone hydrochloride], the “percent growth inhibition of drug alone” value is -0.923 ± 1.2%.

Consider `C[N+]1([O-])[C@@H]2C[C@@H](OC(=O)[C@H](CO)c3ccccc3)C[C@H]1[C@@H]1O[C@@H]12` (stereo partly specified) [Scopolamin-N-oxide hydrobromide], for which the “percent growth inhibition of drug alone” value is -1.08 ± 2.3%.

For the molecule `C#CCN(C)[C@H](C)Cc1ccccc1` [Selegiline hydrochloride], the “percent growth inhibition of drug alone” value was -1.33 ± 2.5%.

Regarding `O=C([O-])c1ccccc1-c1c2cc(Br)c(=O)cc-2oc2[c]([Hg+])c([O-])c(Br)cc12.[Na+].[Na+].[OH-]` [Merbromin], the “percent growth inhibition of drug alone” value turned out to be 1.39 ± 0.87%.

In the case of `C[C@]12CC[C@H](O)C[C@@H]1CC[C@@H]1[C@@H]2CC[C@]2(C)C(=O)CC[C@@H]12` [Epiandrosterone], the “percent growth inhibition of drug alone” value was 0.561 ± 2%.

Still in this assay, the particulars now being: antibiotic (0.125x MIC): none (0.1% DMSO); 20 µM.
For `CCn1cc(C(=O)O)c(=O)c2cc3c(cc21)OCO3` [Oxolinic acid], the “percent growth inhibition of drug alone” value is 16.3 ± 9.5%.

Take `C=CCN1CC[C@]23c4c5ccc(O)c4O[C@H]2C(=O)CC[C@@]3(O)[C@H]1C5` [Naloxone hydrochloride]: the “percent growth inhibition of drug alone” value is 0.247 ± 1.1%.

As for `C[N+]1([O-])[C@@H]2C[C@@H](OC(=O)[C@H](CO)c3ccccc3)C[C@H]1[C@@H]1O[C@@H]12` (stereo partly specified) [Scopolamin-N-oxide hydrobromide], the “percent growth inhibition of drug alone” value was -2.41 ± 3.1%.

For the molecule `C#CCN(C)[C@H](C)Cc1ccccc1` [Selegiline hydrochloride], the “percent growth inhibition of drug alone” value is 0.878 ± 0.49%.

Consider `O=C([O-])c1ccccc1-c1c2cc(Br)c(=O)cc-2oc2[c]([Hg+])c([O-])c(Br)cc12.[Na+].[Na+].[OH-]` [Merbromin], for which the “percent growth inhibition of drug alone” value came to 7.86 ± 1.4%.

Regarding `C[C@]12CC[C@H](O)C[C@@H]1CC[C@@H]1[C@@H]2CC[C@]2(C)C(=O)CC[C@@H]12` [Epiandrosterone], the “percent growth inhibition of drug alone” value was -1.04 ± 0.09%.

The next assay concerns Klebsiella pneumoniae KPC-119. The assay is described as follows: percent growth inhibition of drug + antibiotic vs DMSO control; higher = more growth inhibition. As to conditions: antibiotic (0.125x MIC): colistin; 20 µM.
Consider `CCn1cc(C(=O)O)c(=O)c2cc3c(cc21)OCO3` [Oxolinic acid], for which the percent growth inhibition is 100.2 ± 0.18%.

In the case of `C=CCN1CC[C@]23c4c5ccc(O)c4O[C@H]2C(=O)CC[C@@]3(O)[C@H]1C5` [Naloxone hydrochloride], the percent growth inhibition was -10.2 ± 2.5%.

On to `C[N+]1([O-])[C@@H]2C[C@@H](OC(=O)[C@H](CO)c3ccccc3)C[C@H]1[C@@H]1O[C@@H]12` (stereo partly specified) [Scopolamin-N-oxide hydrobromide], for which the percent growth inhibition came to 7.85 ± 0.11%.

On to `C#CCN(C)[C@H](C)Cc1ccccc1` [Selegiline hydrochloride], for which the percent growth inhibition amounted to 4.23 ± 6.9%.
